Data from PubChem BioAssay AID488969 (Vanderbilt High Throughput Screening Facility, 2010).
Whole data set: some 110,000 compounds, median “z-score” near -0.1, cut for the highest 2% near 2. This is one part of a sample in which the highest values are shown more often than they occur. The source made the active and inactive calls.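 Rule for the calls: active = z-score in the third read window above 3 or below -3; inactive = the rest.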

Target: Metabotropic glutamate receptor 8 (Rattus norvegicus) (UniProt P70579)
Assay: mGluR8 Gi/Go-coupled signaling modulation – cell-based, rat, thallium flux, HTS, primary screen (AID 488969)
Conditions: HEK293 rat mGluR8, GIRK (G protein-gated inwardly rectifying potassium channel) thallium flux, FluoZin2; at 10 µM; stronger effect = higher value; submaximal glutamate (EC20) added with thallium

Sequence of Metabotropic glutamate receptor 8 (Rattus norvegicus) (P70579 whole entry, looked up): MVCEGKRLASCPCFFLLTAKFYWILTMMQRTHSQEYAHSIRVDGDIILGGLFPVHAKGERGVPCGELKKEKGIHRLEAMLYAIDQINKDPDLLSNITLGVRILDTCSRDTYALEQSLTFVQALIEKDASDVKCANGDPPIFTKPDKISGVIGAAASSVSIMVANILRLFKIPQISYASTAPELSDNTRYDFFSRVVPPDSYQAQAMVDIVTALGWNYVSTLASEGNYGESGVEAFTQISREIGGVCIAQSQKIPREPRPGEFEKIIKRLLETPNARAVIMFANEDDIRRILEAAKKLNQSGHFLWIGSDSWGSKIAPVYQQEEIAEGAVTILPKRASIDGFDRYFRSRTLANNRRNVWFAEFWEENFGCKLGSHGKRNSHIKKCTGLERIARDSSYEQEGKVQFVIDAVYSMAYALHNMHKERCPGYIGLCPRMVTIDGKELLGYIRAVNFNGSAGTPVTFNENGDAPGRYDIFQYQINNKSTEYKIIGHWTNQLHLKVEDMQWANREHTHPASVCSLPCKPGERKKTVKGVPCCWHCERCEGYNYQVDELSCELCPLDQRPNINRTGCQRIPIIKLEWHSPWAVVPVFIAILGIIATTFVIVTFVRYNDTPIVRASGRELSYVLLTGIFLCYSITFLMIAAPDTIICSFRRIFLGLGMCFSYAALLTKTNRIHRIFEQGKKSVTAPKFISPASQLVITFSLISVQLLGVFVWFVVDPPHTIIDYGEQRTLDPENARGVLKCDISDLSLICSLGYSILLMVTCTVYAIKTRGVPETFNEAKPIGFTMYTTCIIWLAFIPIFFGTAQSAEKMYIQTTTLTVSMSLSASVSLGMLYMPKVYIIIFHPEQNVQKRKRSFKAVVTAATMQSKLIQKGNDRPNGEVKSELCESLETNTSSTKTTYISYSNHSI

SMILES | z-score
COc1ccc(OCCn2nnc(-c3ccc(Cl)cc3)n2)cc1 | 0.195
O=C(c1cc(-c2ccc(Cl)cc2Cl)on1)N1CCN(C(=O)c2ccco2)CC1 | 0.486
Cc1c(C(=O)O)cccc1-c1ccc(C=O)o1 | 0.12
CCCn1c(C)cc(/C=C(\C#N)C(=O)OCC(=O)Nc2ccc(OC)c(Cl)c2)c1C | -0.243
Cc1cc(C)c2c(=O)n(CC(=O)N3CCC(N4CCCCC4)CC3)sc2n1 | -0.421
Cc1ccc(C2CC2C(=O)NNC(=S)Nc2ccc(Cl)cc2)cc1 (configuration not stated) | 4.55 (active)
CN(C)c1ccc(/C=C/c2nnnn2-c2ccccc2)cc1 | -0.556
CCOc1ccc(CCNC(=O)C2CCN(c3nnc(-n4cccc4)s3)CC2)cc1OCC | -1.57
COc1ccc(NC(=O)COC(=O)C2CCCCC2)c([N+](=O)[O-])c1 | 0.159
Cn1c(=O)[nH]c(=O)c2c1nc(Br)n2CCCSc1nc2ccccc2o1 | -0.621
COc1ccc(CCNC(=O)Cn2nnc(-c3ccccc3F)n2)cc1OC | 0.148
O=C(c1ccco1)N1CCCN(C(=O)c2ccco2)CC1 | -0.354
CC(C)(C)n1nc2c(c1NC(=O)c1ccco1)CS(=O)C2 (configuration not stated) | 0.0777
COc1ccccc1C(=O)NCc1ccccc1 | -0.524
CSc1ncc(Cl)c(C(=O)NCc2ccc3c(c2)OCO3)n1 | 0.575
COc1ccc(C(=O)C2CCN(S(=O)(=O)c3ccc4c(c3)OCCO4)CC2)cc1 | 0.21
O=C(NNc1nc2ccccc2s1)c1ccc(F)cc1 | 0.186
S=C(NN=C(C1CC1)C1CC1)Nc1ccccc1 | 4.43 (active)
CC(C)OC(=O)c1c2nc3ccccc3nc2n2c1[nH]c(=O)c1ccccc12 | 16.9 (active)
CC(=O)Nc1ccc(NC(=O)CSc2nccn2Cc2ccccc2)cc1 | 2.89
Cc1ccc(NC(=S)Nc2nc(CC(=O)Nc3ccccc3)cs2)cc1 | 0.0541
COc1ccc(C(C)=O)cc1CN1C(=O)C(C)N(c2ccc(C)cc2)C1=O (configuration not stated) | -0.0103

SMILES | z-score
O=C(NCc1ccccc1Cl)c1ccccc1Oc1ccccc1 | -0.412
Cc1cc(SC(C)C(=O)NCC(=O)Nc2ccc(F)c(F)c2F)nc2ccccc12 (configuration not stated) | -0.101
CS(=O)(=O)N1Cc2ccccc2CC1C(=O)OCC(=O)Nc1ccc2ccccc2c1 (configuration not stated) | 0.0644
Cc1ccc(OCC(O)CN2C(=O)NC(C)(C)C2=O)cc1 (configuration not stated) | -0.38
C/C(=N\NC(=S)NCCc1ccccc1)c1ccc(C)cc1 | 1.67
CO/N=C/c1ccc(N2CCN(C(=O)c3cccc(C(F)(F)F)c3)CC2)c([N+](=O)[O-])c1 | -0.0941
Cc1ccc(N2C(N)=NC(N)=NC23CCCC3)c(C)c1 | 0.0847
CN(CP(=O)(O)CN(C)S(C)(=O)=O)S(C)(=O)=O | 0.00353
Cc1cc(C)c(OCCCCCNCCO)c(C)c1 | 1.43
COC(=O)c1sccc1NC(=O)CSc1ccccc1NS(=O)(=O)c1cc(Cl)ccc1Cl | 8.63 (active)
CCc1ccccc1NC(=O)c1cc2sccc2n1C | -0.142
CN(C(=O)COC(=O)C1CCN(S(=O)(=O)c2cccs2)CC1)C1CCS(=O)(=O)C1 (configuration not stated) | 0.776
CCn1nc(C(=O)N2CCN(Cc3ccc4c(c3)OCO4)CC2)c2ccccc2c1=O | -0.474
N#C/C(=C(/O)COC(=O)Cc1c[nH]c2ccccc12)c1nc2ccccc2[nH]1 | -0.819
CC(C)(C)c1ccc(CSc2nnc(-c3ccccn3)n2Cc2ccco2)cc1 | -0.295
CCn1ncc(/C=C/C(=O)Nc2c(C)nn(CC)c2C)c1C | -0.306
CC(C)(C)C1CCC2(CC1)Nc1cccc3cccc(c13)N2 | 4.88 (active)
CCOC(=O)c1cccc(NS(=O)(=O)c2c(C)[nH]c(=O)[nH]c2=O)c1 | -0.0134
C/C(=N\NC(=O)c1cccc(N/N=C(\C)c2ccccc2)c1)c1ccccc1 | -0.529
Cc1cc(C)n(CC(O)CN(c2ccccc2)S(=O)(=O)c2ccccc2)n1 (configuration not stated) | -0.261
CC(C)(C)C(=O)NC1(C(F)(F)F)N=C2SCCN2C1=O (configuration not stated) | -0.137
CCCn1c(C)cc(/C=C(\C#N)C(=O)OCC(=O)Nc2cc(OC)c(OC)c(OC)c2)c1C | -0.21

SMILES | z-score
O=C(Nc1nnc(C(F)(F)F)s1)C1COc2ccccc2O1 (configuration not stated) | -0.109
Cc1scc(-c2n[nH]c(=S)n2Cc2ccccc2)c1C | 0.854
CSc1ccc(CCNC(=O)CSc2ccsc2[N+](=O)[O-])cc1 | -0.173
Cn1ncc2c(NCc3ccccc3)ncnc21 | -0.129
COc1cc2c(C)nc3onc(-c4ccccc4)c3c2cc1OC | -0.241
C=C(C)C1CC=C(C)/C(=N/NC(=O)COc2ccc(C)cc2)C1 (configuration not stated) | 1.47
COc1ccc(/C=C/C(=O)Oc2ccc(/C=N\NC(=O)c3ccc(F)cc3)cc2)cc1 | 0.18
O=C(Nc1nc(-c2cc3ccccc3oc2=O)cs1)c1ccc(Br)o1 | 13.7 (active)
COC(=O)C1=NN(C(=O)c2ccc(C)cc2)C(O)(c2ccc(Cl)cc2)C1 (configuration not stated) | 8.48 (active)
O=C(NNC(=O)c1sccc1-n1cccc1)c1ccc(Cl)cc1 | 3.06 (active)
c1cc(-c2nnc3n2CCCCC3)ccn1 | 0.91
CCOc1cc(/C=C2/NC(=O)N(CC(=O)Nc3cccc(C)c3)C2=O)ccc1O | -0.784
Cc1cc(NS(=O)(=O)c2ccc(NC(=O)c3oc4ccccc4c3C)cc2)no1 | 0.155
O=C(NCc1ccccn1)C1CCN(Cc2cnn(-c3ccccc3)c2-n2cccc2)CC1 | -0.0285
N#Cc1cc2cc3c(cc2nc1N1CCOCC1)OCO3 | -0.918
CC1CN(C2CC(C)(C)NC(C)(C)C2)CCC1=O (configuration not stated) | 3.98 (active)
S=C(Nc1ccccc1)Nc1ccc(Cl)cc1Cl | 1.43
CC(=O)Nc1ccc(Oc2cc(C#N)c(C#N)cc2N2CCCCCC2)cc1 | 1.3
CCCCC1CC1C(=O)Nc1ncc2c(n1)CC(C)(C)CC2=O (configuration not stated) | -0.185
Fc1ccc(CSc2nc3ccccc3[nH]2)c2ccccc12 | 10.7 (active)
Cc1cc(C)cc(NS(=O)(=O)c2ccc(NC(=S)Nc3ccccc3)cc2)c1 | 9.02e-05
C/C(=N/NC(=S)Nc1ccccc1)c1ccc2c(c1)OCO2 | 7.92 (active)

SMILES | z-score
Cc1ccc2c(Cl)cc(Cl)c(OCC(=O)Nc3cc(C)on3)c2n1 | 0.0628
COCCCNC(=O)/C(=C\c1cccn1C)NC(=O)c1cccs1 | 0.0671
Cc1ccsc1C(=O)Nc1nnc(-c2ccco2)o1 | 0.832
CC(=O)N1c2ccccc2C(C)(c2ccccc2)CC1(C)C (configuration not stated) | -0.236
CCC(C)n1c(=S)[nH]c2c(sc3ccc([N+](=O)[O-])cc32)c1=O (configuration not stated) | 9.11 (active)
CCC1CCCCN1C(=O)C1CC(c2cc(Cl)c(OC)cc2OC)=NO1 (configuration not stated) | -0.518
O=c1[nH]c(CN2CCN(Cc3ccccc3)CC2)nc2sc3c(c12)CCC3 | -0.568
Cc1ccc(C(=O)N/N=c2\sc3ccccc3n2C)cc1 | 0.37
Cn1c2ccccc2c2cc(C(=O)NNS(=O)(=O)c3ccc(F)cc3)sc21 | 5.09 (active)
O=C(NC(=S)N(Cc1ccccc1)Cc1ccccc1)c1ccccc1F | -1.15
Cc1ccc(S(=O)(=O)CC(=O)c2ccc(C)c([N+](=O)[O-])c2)cc1 | -0.799
CNC(=S)Nc1cc(Cl)ccc1Oc1ccccc1 | 0.287
CC1Oc2ccccc2C=C1/C=N/NC(=O)c1ccccc1O (configuration not stated) | 0.0521
O=c1[nH]c2ccc(Cl)cc2c(=O)n1Cc1ccco1 | 5.27 (active)
OC(CCN1CCOCC1)(c1ccc(Cl)cc1)C1CCCCC1 (configuration not stated) | -0.807
Cc1nn(C)cc1CNC(=O)Nc1ccc(Cl)c(Cl)c1 | 2.06
COC(=O)c1c(NS(=O)(=O)Cc2ccccc2)sc2c1CCCC2 | 17 (active)
CC(C)(C)/C(O)=C/c1nc2ccccc2[nH]c1=O | -0.317
Cc1cccc(Sc2ccc([N+](=O)[O-])cc2[N+](=O)[O-])n1 | -0.278
Cc1ccc(S(=O)(=O)c2c(C)cc(C)nc2Cl)c(C)c1 | 4.41 (active)
CCN(CC)C(=O)COc1ccc2oc(C)c(C(=O)OC)c2c1 | 3.23 (active)
Cc1cccc(NC(=O)c2ccoc2C)n1 | 2.35

SMILES | z-score
CC1CCC2(CC1)NC(=S)N(c1ccccc1)N2 (configuration not stated) | 0.323
Cc1ccc(NC(=O)COC(=O)CNC(=O)c2cccc([N+](=O)[O-])c2)cc1S(=O)(=O)N1CCCCCC1 | 0.745
Cn1nnnc1SCc1nnc(-c2ccc(F)cc2)o1 | -0.226
CC1CCN(c2ccc(/C=N/n3nnnc3N)cc2[N+](=O)[O-])CC1 | 3.58 (active)
Cc1ccc(C(=O)N2CC(=O)Nc3ccc(F)cc3C2c2ccccc2)cc1[N+](=O)[O-] (configuration not stated) | -0.229
O=C(CSc1ccc(-c2ccco2)nn1)c1ccc(F)cc1 | -0.0218
CC(C)c1ccc2[nH]c(O)c(N=NC(=O)c3cccc(S(=O)(=O)N4CCCCC4)c3)c2c1 | -0.156
O=C(CCS(=O)(=O)c1cccc2nsnc12)NCc1ccccc1Cl | 0.429
CC(C)[C@H](NC(=O)OC(C)(C)C)c1nnc(SCC(=O)Nc2ccc(Br)cc2)o1 | -0.355
Cc1[nH]c2ccc(F)cc2c(=O)c1SC(F)(F)C(F)F | -1.3
CCn1c(O)c(N=NC2=NC(=O)CS2)c2ccccc21 | 0.217
CCOc1cc(/C=N/NC(=O)CNc2ccc(C)cc2)ccc1OC(=O)c1ccccc1 | 0.0308
O=C(NC1CCCCC1)c1sc(N2CCOCC2)nc1-c1ccccc1 | 0.0133
CCOC(=O)C1=NN(C(C)=O)C2(CC(=O)N(c3cccc(C)c3)C2=O)C1 (configuration not stated) | -0.0266
COc1ccc(C(=O)C(c2ccccc2)N2CCOCC2)cc1 (configuration not stated) | 2.44
CCOC(=O)C1=C(C)C2C3C(=O)N(c4ccccc4C)C(=O)C3C1(C)C1C(=O)N(c3ccccc3C)C(=O)C21 (configuration not stated) | -0.246
COc1ccccc1CCNCc1ccc(OC)c(OCc2ccccc2)c1 | 0.696
CCN(CC)C(=O)/C(=C\c1cccc([N+](=O)[O-])c1)NC(=O)c1ccco1 | -0.281
Cc1ccc(S(=O)(=O)CCc2nc3ccccc3s2)cc1C | -0.169
